Test results taken from PubChem BioAssay AID1159580 (chemical genetic matrix, 2015).
Values joined by “and” are separate entries in the source; they are usually repeats but may differ in a detail not shown here. Equal entries are not always repeated. In all, about 5,500 compounds went through this assay and about 2,000 (36%) were called active. Not shown: some 18% with an inconclusive outcome. No stated cut-off is given here; in the data, active means normalized growth mostly below about 0.91 (no sharp cut-off); inconclusive means no clear call, values can overlap the other calls; inactive means mostly above about 0.92. Some of the results follow.

Assay: chemical genetic growth profiling, strain panel (AID 1159580);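 further: tested at 20 µM; growth read once vehicle control cultures reached saturation at 30 °C; 1 = growth at the plate median or of vehicle wells; lower values mean less growth of the strain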
Conditions: S. cerevisiae deletion strains, growth OD

Measured: normalized growth

CCOC(=O)C1C(C=C(C)C)C1(C)C (stereo unspecified)
inactive: locus YAL013W, strain DEP1, active compounds read low 0.998 | locus YAL021C, strain ccr4, active compounds read low 0.989 | locus YAL026C, strain drs2, active compounds read low 1.01 | locus YAL030W, strain snc1, active compounds read low 1 | locus YBL061C, strain skt5, active compounds read low 1.01 | locus YBR009C, strain hhf1, active compounds read low 0.998 | locus YBR021W, strain FUR4, active compounds read low 0.979 | locus YBR023C, strain chs3, active compounds read low 1 | locus YBR171W, strain sec66, active compounds read low 1 | locus YBR229C, strain ROT2, active compounds read low 1 | locus YBR231C, strain swc5, active compounds read low 0.995 | locus YBR279W, strain paf1, active compounds read low 1 | locus YCL011C, strain gbp2, active compounds read low 0.992 | locus YCL016C, strain dcc1, active compounds read low 1.01 | locus YCL029C, strain bik1, active compounds read low 1.02 | locus YCL061C, strain MRC1, active compounds read low 0.996 | locus YCL069W, strain vba3, active compounds read low 1 | locus YCR088W, strain abp1, active compounds read low 1 | locus YDL005C, strain med2, active compounds read low 0.991 | locus YDL035C, strain GPR1, active compounds read low 1.01 | locus YDL040C, strain nat1, active compounds read low 1.02 | locus YDL074C, strain BRE1, active compounds read low 1.03 | locus YDL101C, strain DUN1, active compounds read low 1 | locus YDL185W, strain tfp1, active compounds read low 1.02 | locus YDL192W, strain arf1, active compounds read low 1 | locus YDR001C, strain nth1, active compounds read low 1 | locus YDR069C, strain doa4, active compounds read low 1 | locus YDR101C, strain arx1, active compounds read low 1.01 | locus YDR137W, strain rgp1, active compounds read low 1.01 | locus YDR159W, strain sac3, active compounds read low 0.939 | locus YDR162C, strain NBP2, active compounds read low 1.01 | locus YDR195W, strain ref2 0.99 | locus YDR297W, strain sur2, active compounds read low 0.991 | locus YDR318W, strain mcm21, active compounds read low 1.01 | locus YDR334W, strain swr1, active compounds read low 1.01 | locus YDR335W, strain msn5, active compounds read low 1 | locus YDR388W, active compounds read low 1.01 | locus YDR392W, strain spt3, active compounds read low 0.876 | locus YDR502C, strain sam2, active compounds read low 1.01 | locus YEL003W, strain gim4, active compounds read low 1.02 | locus YEL037C, strain rad23, active compounds read low 1 | locus YEL061C, strain CIN8 (second series), active compounds read low 1.01 | locus YEL061C, strain CIN8, active compounds read low 1 | locus YER015W, strain faa2, active compounds read low 1 | locus YER016W, strain bim1, active compounds read low 0.978 | locus YER110C, active compounds read low 1.02 | locus YER111C, strain swi4, active compounds read low 0.997 | locus YER155C, strain BEM2 (second series), active compounds read low 0.981 | locus YER155C, strain BEM2, active compounds read low 1 | locus YER167W, strain BCK2, active compounds read low 0.998 | locus YFR010W, strain ubp6, active compounds read low 1 | locus YGL078C, strain dbp3, active compounds read low 1 | locus YGL086W, strain mad1, active compounds read low 1.01 | locus YGL167C, strain pmr1, active compounds read low 1 | locus YGL173C, strain kem1, active compounds read low 1 | locus YGL227W, strain vid30, active compounds read low 1 | locus YGL240W, strain doc1, active compounds read low 0.97 | locus YGL248W, strain PDE1, active compounds read low 1.01 | locus YGL253W, strain hxk2, active compounds read low 1.02 | locus YGR078C, strain PAC10, active compounds read low 1.01 | locus YGR135W, strain pre9, active compounds read low 0.993 | locus YGR252W, strain gcn5, active compounds read low 0.982 | locus YHR013C, strain ard1, active compounds read low 1 | locus YHR027C, strain rpn1, active compounds read low 1 | locus YHR030C, strain SLT2, active compounds read low 1 and 1.04 | locus YHR079C, strain IRE1 (second series), active compounds read low 1 | locus YHR079C, strain IRE1, active compounds read low 1.04 | locus YHR094C, strain hxt1, active compounds read low 1.01 | locus YHR129C, strain ARP1, active compounds read low 1 | locus YHR142W, strain chs7, active compounds read low 1.01 | locus YHR200W, strain rpn10, active compounds read low 1.02 | locus YIL066C, strain RNR3, active compounds read low 0.996 | locus YIL073C, strain SPO22, active compounds read low 1.06 | locus YIL125W, strain kgd1, active compounds read low 1.01 | locus YIR030C, strain dcg1, active compounds read low 1.01 | locus YJL092W, strain hpr5, active compounds read low 1 | locus YJL095W, strain BCK1 (second series), active compounds read low 1.02 | locus YJL095W, strain BCK1, active compounds read low 1 and 1.02 | locus YJL115W, strain asf1, active compounds read low 0.999 | locus YJL129C, strain trk1, active compounds read low 0.984 | locus YJL134W, strain LCB3, active compounds read low 1 | locus YJL154C, strain vps35, active compounds read low 1 | locus YJL164C, strain tpk1, active compounds read low 0.989 | locus YJL166W, strain qcr8, active compounds read low 0.996 | locus YJL168C, strain set2, active compounds read low 1.01 | locus YJL187C, strain SWE1 (second series), active compounds read low 1 | locus YJR043C, strain POL32, active compounds read low 0.988 | locus YJR066W, strain TOR1, active compounds read low 0.991 | locus YKL009W, strain mrt4, active compounds read low 1.06 | locus YKL068W, active compounds read low 1.01 | locus YKL085W, strain MDH1 (second series), active compounds read low 1.01 | locus YKL085W, strain MDH1, active compounds read low 1.01 | locus YKL160W, strain elf1, active compounds read low 1.01 | locus YKL190W, strain CNB1, active compounds read low 0.983 | locus YKR001C, strain vps1, active compounds read low 1.04 | locus YKR026C, strain gcn3, active compounds read low 1 | locus YKR091W, strain srl3, active compounds read low 0.997 | locus YLL001W, strain dnm1, active compounds read low 0.978 | locus YLL026W, active compounds read low 1.01 | locus YLL041C, strain sdh2, active compounds read low 1.01 | locus YLR027C, strain aat2, active compounds read low 0.982 | locus YLR039C, strain RIC1, active compounds read low 1.01 | locus YLR058C, strain SHM2, active compounds read low 1 | locus YLR102C, strain apc9, active compounds read low 1.01 | locus YLR113W, strain HOG1, active compounds read low 1.04 | locus YLR221C, strain rsa3, active compounds read low 1.01 | locus YLR258W, strain gsy2, active compounds read low 1.01 | locus YLR262C, strain YPT6 (second series), active compounds read low 1.01 | locus YLR262C, strain YPT6, active compounds read low 1.02 | locus YLR268W, strain sec22, active compounds read low 1.03 | locus YLR320W, strain mms22, active compounds read low 0.976 | locus YLR330W, strain CHS5, active compounds read low 1.03 | locus YLR342W, strain FKS1 (second series), active compounds read low 0.98 | locus YLR342W, strain FKS1, active compounds read low 1 | locus YLR357W, strain rsc2, active compounds read low 0.925 | locus YLR370C, strain arc18, active compounds read low 1.02 | locus YLR371W, strain rom2, active compounds read low 1.01 | locus YLR384C, strain iki3, active compounds read low 0.995 | locus YLR418C, strain cdc73, active compounds read low 1.02 | locus YML016C, strain PPZ1, active compounds read low 1.01 | locus YML032C, strain rad52, active compounds read low 1 | locus YML120C, strain ndi1, active compounds read low 0.994 | locus YML124C, strain tub3, active compounds read low 1 | locus YMR058W, strain fet3, active compounds read low 1 | locus YMR078C, strain ctf18, active compounds read low 1 | locus YMR125W, strain sto1, active compounds read low 0.983 | locus YMR129W, active compounds read low 1 | locus YMR205C, strain PFK2, active compounds read low 0.995 | locus YMR223W, strain ubp8, active compounds read low 0.992 | locus YMR231W, strain pep5, active compounds read low 0.999 | locus YMR307W, strain GAS1, active compounds read low 1.02 | locus YNL067W, strain RPL9B, active compounds read low 1 | locus YNL071W, strain lat1, active compounds read low 1.01 | locus YNL183C, strain NPR1, active compounds read low 0.981 | locus YNL209W, strain ssb2, active compounds read low 0.99 | locus YNL233W, strain BNI4, active compounds read low 1 | locus YNL248C, strain rpa49, active compounds read low 0.95 | locus YNL250W, strain rad50, active compounds read low 1.02 | locus YNL271C, strain bni1, active compounds read low 1.02 | locus YNL298W, strain CLA4, active compounds read low 1.01 | locus YNL307C, strain MCK1, active compounds read low 1.02 | locus YNL322C, strain KRE1 (second series), active compounds read low 0.969 | locus YNR049C, strain mso1, active compounds read low 1 | locus YNR052C, strain pop2, active compounds read low 1.01 | locus YOL012C, strain htz1 0.867 | locus YOL147C, strain pex11, active compounds read low 1.01 | locus YOR001W, strain rrp6, active compounds read low 0.981 | locus YOR061W, strain CKA2, active compounds read low 1 | locus YOR069W, strain VPS5, active compounds read low 1 | locus YOR070C, strain gyp1, active compounds read low 0.996 | locus YOR080W, strain dia2, active compounds read low 0.991 | locus YOR083W, strain WHI5, active compounds read low 0.937 | locus YOR106W, strain vam3, active compounds read low 1 | locus YOR136W, strain idh2, active compounds read low 1.02 | locus YOR144C, strain elg1, active compounds read low 1.01 | locus YOR184W, strain ser1, active compounds read low 1.01 | locus YOR231W, strain MKK1, active compounds read low 1.03 | locus YOR265W, strain rbl2, active compounds read low 1.01 | locus YOR270C, strain vph1, active compounds read low 1.03 | locus YOR290C, strain snf2, active compounds read low 1.01 | locus YOR316C, strain cot1, active compounds read low 1.01 | locus YPL051W, strain arl3, active compounds read low 1 | locus YPL078C, strain atp4, active compounds read low 0.991 | locus YPL106C, strain sse1, active compounds read low 0.963 | locus YPL240C, strain hsp82, active compounds read low 0.998 | locus YPL256C, strain CLN2, active compounds read low 1.02 | locus YPR119W, strain clb2, active compounds read low 1.01 | locus YPR141C, strain kar3, active compounds read low 1.01 | locus YPR163C, strain tif3, active compounds read low 1.01 | locus YPR167C, strain met16, active compounds read low 1.03 | strain wtn01, active compounds read low 1.02
